In PubChem BioAssay (NCI) one finds growth data, which are given here for 14 molecules.

Some test systems named below: NCI-H23 lung; NCI-H226 lung; NCI-H322M lung; HOP-62 NSCLC; NCI-H460 lung; HOP-92 NSCLC; NCI-H522 lung; A549/ATCC NSCLC; 786-0 renal; COLO 205 colon.
What all share (test): NCI-60 one-dose screen, 48 h (100 = growth as untreated, 0 = no growth, -100 = all killed)
Common to all, as to details: 10 µM unless noted

Compounds without any hit were thinned out: in the full panel of roughly 83,000, 20% have a hit.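 Assay: single dose, 48 h. Readout: percent growth (0 = no net growth; negative = cell death). Active: <10.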 Unmarked numbers belong to inactive results. Activity calls are given as the source filed them.

On to `COc1cnc2c(c1)C(=O)c1c-2n(CCCCl)c(=O)c2ccncc12`, for which the growth is 58% with NCI-H23 lung; 69.5% in the test on NCI-H226 lung; 78.4% in the test with NCI-H322M lung; 58.2% in the test on HOP-62 NSCLC; 18.6% in the test on NCI-H460 lung; 110% in the test with HOP-92 NSCLC. The growth was 26.7% in the test on NCI-H522 lung, 69.3% with A549/ATCC NSCLC, 83.6% with 786-0 renal and 19.7% with COLO 205 colon.
For `O=C(O)c1cn(C2CC2)c2cc(N3CCN(C(=O)Nc4nc(-c5ccc(Br)cc5)cs4)CC3)c(F)cc2c1=O`, the growth is 12.4% in the test on NCI-H23 lung; 18.9% in the test on NCI-H226 lung; 6.95% (active) with NCI-H322M lung; 21.8% in the test on HOP-62 NSCLC; 10.4% with NCI-H460 lung; -8.59% (active) in the test on HOP-92 NSCLC. The growth was 5.78% (active) with NCI-H522 lung, 14.3% with A549/ATCC NSCLC, 27.3% in the test on 786-0 renal and 24.2% with COLO 205 colon.
Turning to `CCN(CC)CCCOc1ccc2ncnc(Nc3ccc(Oc4cccc(C(F)(F)F)c4)c(Cl)c3)c2c1`, the growth with NCI-H23 lung was 15.4%; in the test on NCI-H226 lung, 73.1%; in the test on NCI-H322M lung, 16%; in the test on HOP-62 NSCLC it was 13.6%; in the test on NCI-H460 lung, -87.7% (active); in the test on HOP-92 NSCLC, 27.3%. Besides, the growth is -2.46% (active) in the test with NCI-H522 lung, 5.61% (active) in the test on A549/ATCC NSCLC, -83.9% (active) in the test on 786-0 renal and -36.7% (active) with COLO 205 colon.
On to `COc1ccc(N2CCC(=S)NC2=S)cc1`, for which the growth is 99.2% with NCI-H23 lung; 86.4% in the test with NCI-H226 lung; 105% in the test with NCI-H322M lung; 108% in the test with HOP-62 NSCLC; 107% in the test on NCI-H460 lung; 104% in the test on HOP-92 NSCLC. Also, the growth in the test on NCI-H522 lung was 87.4%; in the test with A549/ATCC NSCLC, 99.8%; in the test with 786-0 renal it was 103%; in the test on COLO 205 colon it was 108%.
On to `C/C=C(\C)C(=O)N[C@H]1C(O)C[C@]2(C)C3CC[C@@]4(C)C(CC[C@@H]4C(C)N(C)C)C3CCC2C1O` (some centres undefined), for which the growth was 68.7% in the test on NCI-H23 lung; 115% with NCI-H226 lung; 65.2% in the test on NCI-H322M lung; 86.8% with HOP-62 NSCLC; 30.7% in the test on NCI-H460 lung; 46.6% in the test on HOP-92 NSCLC. The growth in the test on NCI-H522 lung is 90.6%; with A549/ATCC NSCLC, 81.6%; in the test on 786-0 renal, 68.4%; with COLO 205 colon, 29.4%.
Turning to `COc1ccc(CNc2c3ccccc3nc3ccccc23)c(OC)c1`, the growth with NCI-H23 lung was 34.9%; in the test with NCI-H226 lung, 46.3%; in the test with NCI-H322M lung, 40%; in the test with HOP-62 NSCLC, 47.2%; in the test on NCI-H460 lung it was 16.6%; in the test on HOP-92 NSCLC, -13.6% (active). Also, the growth in the test on NCI-H522 lung is 40.6%; in the test with A549/ATCC NSCLC it was 35.2%; in the test on 786-0 renal, 39.1%; with COLO 205 colon, 24.6%.
On to `CC(=C(c1ccc(OCCN2CCCCC2)cc1)c1ccc(OCCN2CCCCC2)cc1)c1ccc(Cl)cc1`, for which the growth in the test on NCI-H23 lung was -82.4% (active); with NCI-H226 lung it was -73.4% (active); with NCI-H322M lung it was -97.2% (active); in the test on HOP-62 NSCLC it was -82% (active); with NCI-H460 lung, -82.4% (active); in the test with HOP-92 NSCLC it was -82.9% (active). For the same molecule, the growth is -76.9% (active) with NCI-H522 lung, -81.7% (active) in the test on A549/ATCC NSCLC, -90.9% (active) with 786-0 renal and -68.2% (active) in the test with COLO 205 colon.
On to `Cc1cc2c(cc1C)N(C(=O)CCl)CC(=O)N2`, for which the growth in the test with NCI-H23 lung was 55.7%; in the test on NCI-H226 lung it was 33.1%; in the test with NCI-H322M lung, 95%; in the test with HOP-62 NSCLC, 73.4%; with NCI-H460 lung, 88.7%; in the test with HOP-92 NSCLC, 93.4%. The growth is -81.7% (active) in the test with NCI-H522 lung, 88.1% with A549/ATCC NSCLC, 51.2% in the test on 786-0 renal and -95.6% (active) in the test on COLO 205 colon.
Regarding `Cn1cc(-c2csc(-c3c[nH]c4ccc(F)cc34)n2)c2ccnc(Cl)c21`, the growth with NCI-H23 lung was 64.2%; in the test with NCI-H226 lung it was 62.1%; in the test with NCI-H322M lung it was 80.6%; in the test on HOP-62 NSCLC it was 98.2%; in the test with NCI-H460 lung it was 36.7%; in the test with HOP-92 NSCLC, 71.5%. For the same molecule, the growth was 79.4% in the test with NCI-H522 lung, 64.3% in the test on A549/ATCC NSCLC, 57.6% in the test on 786-0 renal and 52.2% in the test with COLO 205 colon.
As for `Nc1ncnc2c1N=C(c1ccc3c(c1)OCO3)CC(c1cccc(Nc3ccnc4cc(C(F)(F)F)ccc34)c1)N2` (centres undefined), the growth was 84.2% in the test with NCI-H23 lung; 78.1% with NCI-H226 lung; 94.3% with NCI-H322M lung; 84.5% with HOP-62 NSCLC; 90.7% with NCI-H460 lung; 53.8% in the test on HOP-92 NSCLC. The growth was 73.6% in the test on NCI-H522 lung, 68.6% in the test with A549/ATCC NSCLC, 82.5% in the test on 786-0 renal and 115% with COLO 205 colon.
As to `C=CCn1c(SCC(=O)Nc2ccc(/C(C)=N/O)cc2)nnc1-c1cc(-c2ccc(S(N)(=O)=O)cc2)nc2ccccc12`, the growth with NCI-H23 lung was 97.3%; with NCI-H226 lung it was 84.1%; with NCI-H322M lung, 96.7%; with HOP-62 NSCLC, 84.3%; in the test with NCI-H460 lung, 91%; in the test on HOP-92 NSCLC, 72.3%. In addition, the growth with NCI-H522 lung is 68.8%; in the test with A549/ATCC NSCLC it was 110%; in the test with 786-0 renal, 85.4%; in the test with COLO 205 colon it was 94.2%.
Regarding `S=c1nc2oc(-c3ccccc3)c(-c3ccccc3)c2c(/N=C\c2ccco2)[nH]1`, the growth with NCI-H23 lung is 88.2%; with NCI-H226 lung, 102%; with NCI-H322M lung it was 105%; with HOP-62 NSCLC, 82.5%; with NCI-H460 lung it was 115%; in the test on HOP-92 NSCLC it was 92.4%. Moreover, the figures for the growth in the test on NCI-H522 lung, in the test on 786-0 renal and in the test on COLO 205 colon were 86.1%, 97% and 120%, respectively.
Turning to `CC1=C2[C@@H](CC1)[C@]1(C)O[C@@](C3CCCCC3)(C[C@H]1OC(=O)CO)[C@H]2OC(=O)/C=C/c1ccccc1`, the growth in the test on NCI-H23 lung was 93.6%; in the test on NCI-H226 lung, 76.5%; with NCI-H322M lung it was 94.6%; with HOP-62 NSCLC, 91%; in the test on NCI-H460 lung it was 75.8%; with HOP-92 NSCLC, 44.3%. Besides, the growth was 68% in the test with NCI-H522 lung, 63.1% in the test with A549/ATCC NSCLC, 55.9% in the test on 786-0 renal and 93.8% in the test with COLO 205 colon.
For `CNC(C)[C@H]1CCC2C3CC=C4C(=O)[C@@H](NC(=O)C=C(C)C)CC[C@]4(C)C3CC[C@@]21C` (some centres undefined), the growth with NCI-H23 lung was 30.1%; in the test with NCI-H226 lung it was 46.5%; in the test on NCI-H322M lung, 13.9%; with HOP-62 NSCLC it was -4.38% (active); with NCI-H460 lung it was -24.6% (active); in the test with HOP-92 NSCLC, 9.2% (active). Further, the growth was 58.5% in the test on NCI-H522 lung, 30.3% in the test on A549/ATCC NSCLC, 3.96% (active) with 786-0 renal and -82.4% (active) with COLO 205 colon.
